23 compounds from ChEMBL document CHEMBL4296182, “CO-ADD screening of NIH NCI Diversity Set V” can be followed below.

Assay [1] concerns Staphylococcus aureus. Put plainly: Antibacterial activity against Staphylococcus aureus MRSA ATCC 43300 (CO-ADD:GP_020); MIC in CAMBH media using NBS plates, by Resazurin F(560/590). It counts as functional. The note with it: Concentration 20 uM, ASSAY_TEST Inhibition of Bacterial Growth, detection method Resazurin, Fluorescence (ex560/em590), MEDIA CAMHB, plate type 384well, CORNING #3640, time 18 hr.

Assay [2] concerns Acinetobacter baumannii. Put plainly: Antibacterial activity against Acinetobacter baumannii ATCC 19606 (CO-ADD:GN_034); MIC in CAMBH media using NBS plates, by Resazurin F(560/590). The assay is classed as functional. As to conditions: Concentration 20 uM, ASSAY_TEST Inhibition of Bacterial Growth, detection method Resazurin, Fluorescence (ex560/em590), MEDIA CAMHB, plate type 384well, CORNING #3640, time 18 hr.

Assay [3] relates to Escherichia coli. The assay is described as follows: Antibacterial activity against Escherichia coli ATCC 25922 (CO-ADD:GN_001); MIC in CAMBH media using NBS plates, by Resazurin F(560/590). The assay is classed as functional. The note with it: Concentration 20 uM, ASSAY_TEST Inhibition of Bacterial Growth, detection method Resazurin, Fluorescence (ex560/em590), MEDIA CAMHB, plate type 384well, CORNING #3640, time 18 hr.

Assay [4] concerns Klebsiella pneumoniae. The note with it: Concentration 20 uM; ASSAY_TEST Inhibition of Bacterial Growth; detection method Absorption (OD600); MEDIA CAMHB; plate type 384well; NBS; CORNING #3640; time 18 hr.
Assay [5] relates to Candida albicans. The note with it: 20 µM.
Assay [6] deals with Cryptococcus neoformans. The note with it: Concentration 20 uM; ASSAY_TEST Inhibition of Fungal Growth; detection method Resazurin; Absorption (OD600-OD570); plate type 384well; NBS; CORNING #3640. For orientation: Resazurin is reduced to fluorescent resorufin, in cell work by metabolically active cells.

For part of these data: Measured potencies and affinities stand elsewhere.

The Inhibition is the change of the read-out against control, counted positive when it falls. For the compound `CC(=O)Nc1ccc(Cc2nc3c(=O)n(C)c(=O)n(C)c3[nH]2)cc1`, the Inhibition is 10.98% in assay [1]; -13.87% in assay [2]; 3.26% in assay [3]; 6.41% in assay [4]; 3.5% in assay [5]; -7.42% in assay [6].

For `CC(=O)N1C(=O)C2(NCC(C)N2)c2ccccc21` (stereo not drawn), the Inhibition was 7.15% in assay [1]; -16.52% in assay [2]; 6.45% in assay [3]; 10.18% in assay [4]; 2.13% in assay [5]; -1.95% in assay [6].

Consider `Cc1ccc(NC(=O)N2CCCCC2)cc1[N+](=O)[O-]`, for which the Inhibition in assay [1] was 0.24%; in assay [2], -10.39%; in assay [3], 3.85%; in assay [4] it was 3.41%; in assay [5], 6.56%; in assay [6] it was -11.71%.

Consider `CCC(CC)NCCOC(=O)c1ccc([N+](=O)[O-])cc1`, for which the Inhibition was -1.24% in assay [1]; -9.59% in assay [2]; 5.41% in assay [3]; 5.67% in assay [4]; 0.5% in assay [5]; -8.44% in assay [6].

As to `COc1c(NC(C)=O)c2ccccc2c2ccccc12`, the Inhibition was 12.56% in assay [1]; 4.74% in assay [2]; 1.88% in assay [3]; 16.73% in assay [4]; 5.3% in assay [5]; -2.59% in assay [6].

Turning to `CN(C(=O)c1ccncc1)c1ccccc1`, the Inhibition is 38.14% in assay [1]; 13.73% in assay [2]; 16.42% in assay [3]; 7.45% in assay [4]; 4.18% in assay [5]; 6.4% in assay [6].

For `O=c1nc2onnc2c(/C=N\O)[nH]1`, the Inhibition in assay [1] is 11.4%; in assay [2], -9.04%; in assay [3] it was 10.25%; in assay [4], 15.41%; in assay [5], -0.67%; in assay [6] it was -3.06%.

Regarding `C(=C\CSc1ccccn1)/CSc1ccccn1`, the Inhibition in assay [1] is 10.81%; in assay [2], -13.92%; in assay [3], 9.4%; in assay [4], 8.71%; in assay [5], 2.49%; in assay [6], -12.06%.

Take `O=C(/C=C/C(=O)N1CCc2ccccc2C1)N1CCc2ccccc2C1`: the Inhibition is 0.65% in assay [1]; -9.4% in assay [2]; -3.52% in assay [3]; 3.56% in assay [4]; 7.97% in assay [5]; -10.59% in assay [6].

In the case of `COc1ccc(NC(=O)c2cc3ccc4c5ccccc5[nH]c4c3cc2O)cc1`, the Inhibition in assay [1] was 16.09%; in assay [2], 5.56%; in assay [3] it was 1.69%; in assay [4], 7.19%; in assay [5], -5.12%; in assay [6] it was 1.29%.

Take `COc1cc(C(=O)C(=O)c2cc(OC)c(O)c(OC)c2)cc(OC)c1O`: the Inhibition in assay [1] is 3.22%; in assay [2], 7.73%; in assay [3], -5.19%; in assay [4], 5.73%; in assay [5], 3.18%; in assay [6] it was 0.06%.

Take `COC(=O)Cc1[nH]c(S)nc1C(=O)OC`: the Inhibition in assay [1] is -11.54%; in assay [2], 1.23%; in assay [3], -12.23%; in assay [4], 0.59%; in assay [5], 1.43%; in assay [6], 19.86%.

As for `COc1cccc(/C=C/c2nccc3ccccc23)c1OC`, the Inhibition in assay [1] is 13.01%; in assay [2], 1.37%; in assay [3], 11.96%; in assay [4] it was 0.37%; in assay [5] it was 0.68%; in assay [6], -13.37%.

Take `c1ccc(NN(Cc2ccncc2)c2ccccc2)cc1`: the Inhibition in assay [1] was -5.2%; in assay [2], -18.1%; in assay [3], 6%; in assay [4], 7.57%; in assay [5] it was 0.97%; in assay [6], -6.08%.

Take `Nc1ccn(C2OC(CCl)C(O)C2O)c(=O)n1` (stereo not drawn): the Inhibition in assay [1] is 16.82%; in assay [2], -8.52%; in assay [3], 10.09%; in assay [4] it was 13.7%; in assay [5], 0.99%; in assay [6], -4.88%.

As to `CC(=C/c1ccccc1)/C=C1/NC(=S)NC1=O`, the Inhibition in assay [1] was 2.65%; in assay [2] it was 4.35%; in assay [3], -0.7%; in assay [4], 10.87%; in assay [5], 2.17%; in assay [6] it was -5.48%.

Regarding `Nc1nc(O)c2ncn(C3CCCC3)c2n1`, the Inhibition in assay [1] was 3.29%; in assay [2], -9.23%; in assay [3], 3.79%; in assay [4] it was 16.95%; in assay [5] it was -0.06%; in assay [6], -9.03%.

As to `CCOc1nsc(OCC)n1`, the Inhibition is 10.98% in assay [1]; -19.84% in assay [2]; 11.82% in assay [3]; -1.83% in assay [4]; 5.3% in assay [5]; -10.38% in assay [6].

`CC(C)(C)c1ccc(NS(=O)(=O)c2ccc(N)cc2)cc1`: the Inhibition is 8.8% in assay [1]; 3.26% in assay [2]; -6.26% in assay [3]; 16.84% in assay [4]; 3.64% in assay [5]; -7.4% in assay [6].

For `Cc1ccc(NC(=S)NC(=O)c2ccccc2)cc1NC(=S)NC(=O)c1ccccc1`, the Inhibition in assay [1] is 23.47%; in assay [2], -11.72%; in assay [3] it was 7.94%; in assay [4], 3.93%; in assay [5], -0.27%; in assay [6], 1.39%.

Consider `O=c1[nH]c2c(cnn2-c2ccc(Cl)cc2)c(=O)n1-c1cccc(Cl)c1`, for which the Inhibition was 5.86% in assay [1]; 6.48% in assay [2]; -10.38% in assay [3]; 28.41% in assay [4]; 2.46% in assay [5]; -10.88% in assay [6].

As to `COc1ccc2nc3cc(Cl)ccc3c(C#N)c2c1`, the Inhibition was 10.22% in assay [1]; 12.04% in assay [2]; 6.91% in assay [3]; 7.74% in assay [4]; 4.11% in assay [5]; -4.51% in assay [6].

As for `Cc1ccc(NC(=O)Nc2nc3ccccc3s2)cc1NC(=O)Nc1nc2ccccc2s1`, the Inhibition in assay [1] is -1.63%; in assay [2] it was -10.02%; in assay [3] it was 17.87%; in assay [4] it was 8.92%; in assay [5] it was -2.38%; in assay [6], -1.68%.
